From PubChem BioAssay AID1845224 (National Center for Advancing Translational Sciences (NCATS), 2023)
Records with an inconclusive call do not appear. Where a call stands in place of a potency, no number is given. Calls of active or inactive are those of the source. Calls follow the shape of the dose curve; as a rule, active = well fitted curve in the direction sought with a large enough effect; inconclusive = small, poorly fitted or top-dose-only effect, or another doubt; inactive = no such curve, though single readings can be large or run the other way.

System: NanoLuc luciferase (engineered Oplophorus gracilirostris luciferase)
Experiment: Confirmatory Nanoluciferase (NLuc) qHTS assay for identification of artifact compounds.
In short: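 Compounds were preincubated 15 min at room temperature with diluted secreted NanoLuc from S16 cell medium, then read by luminescence 5 min after Nano-Glo substrate. Percent inhibition versus DMSO and no-enzyme controls fitted by 4-parameter Hill curve.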

Row | SMILES | Potency
1 | Cc1cc(O)cc(O)c1C(=O)O | inactive
2 | CCSc1ncc(Cl)c(C(=O)Nc2c(C(=O)Nc3cccc(C)c3)oc3ccccc23)n1 | inactive
3 | Oc1ccc(CCc2c(F)cccc2F)c2cccnc12 | inactive
4 | CCOc1ccccc1-n1nnc(-c2nc(-c3ccccc3)no2)c1N | inactive
5 | COc1ccc(Cn2c(CCC(=O)Nc3cc(C)cc(C)c3)nc3cccnc32)cc1 | inactive
6 | O=S(=O)(Nc1cccc2cccnc12)c1ccccc1 | inactive
7 | CCC(C(=O)NCc1cc(OC)ccc1OC)n1nc(C)c2sc3ccccc3c2c1=O (stereo unspecified) | inactive
8 | O=c1c2ccccc2nc2sc(Nc3ccc(Br)cc3)nn12 | inactive
9 | COc1ccc(-c2noc(N3CCC(C(=O)N4CCN(c5cccc(C)c5C)CC4)CC3)n2)cc1 | inactive
10 | CC(=O)N1CCC(N(Cc2ccco2)C(=O)Nc2ccc(C)c(Cl)c2)CC1 | inactive
11 | O=C(O)c1sc2c(c1-c1nc3ccccc3s1)CCNC2 | inactive
12 | Cc1ccc(CNc2ncnc3onc(-c4ccc(F)cc4)c23)cc1 | inactive
13 | Cc1cccn2c(=O)c3cc(C(=O)NCc4ccccc4)c(=N)n(CCOCCO)c3nc12 | inactive
14 | O=S1(=O)N=C(Oc2ccc(-c3ccccc3)cc2)c2ccccc21 | inactive
15 | O=c1oc2ccc(F)cc2cc1-c1nc(-c2cccs2)no1 | inactive
16 | O=C(O)c1cc(F)c(S(=O)(=O)N2CCN(S(=O)(=O)c3ccc4c(c3)OCCO4)CC2)cc1F | inactive

Row | SMILES | Potency
17 | Cc1ccc(NC(=O)c2ccc(Br)cc2)c(C(=O)c2ccccc2)c1 | inactive
18 | CCOC(=O)c1c(C)[nH]c(C)c1S(=O)(=O)N1CCC(C(=O)N2CCN(c3ccccc3)CC2)CC1 | inactive
19 | CCOC(=O)c1ccc(N2C(=O)c3n[nH]c(-c4ccco4)c3C2c2ccc(F)cc2)cc1 (stereo unspecified) | inactive
20 | CCCS(=O)(=O)N1CC(=O)N(c2cc(C)cc(C)c2)C(C)(C(=O)NC2CCCCCC2)C1 (stereo unspecified) | inactive
21 | CCCC[C@H]1C2=C3[C@@H](CC(C(=O)OC)=C[C@@H](C(=O)OC)[C@H]3C(C)(C)C2=O)n2c(=O)n(-c3ccccc3)c(=O)n21 | inactive
22 | CC(C)[C@@H](C)/C=C/[C@@H](C)[C@H]1CC[C@H]2/C(=C/C=C3\C[C@@H](O)CC[C@@H]3C)CCC[C@]12C | inactive
23 | O=C(Nc1ccc(Br)cc1)c1cccc(C(=O)Nc2ccc(Br)cc2)c1 | inactive
24 | COc1cc(O)c2c(c1)O[C@H](c1ccccc1)CC2=O | inactive
25 | Nc1cccc(-c2ccc(NC(=O)c3cccs3)cn2)c1 | inactive
26 | COc1ccc(C(=O)Nc2ccc(-c3nc4ncccc4o3)cc2)cc1 | inactive
27 | O=C(NCCC1=CCCCC1)c1ccc2c(c1)N(Cc1cccc(Cl)c1)C(=O)c1ccccc1S2=O (stereo unspecified) | inactive
28 | COc1cccc2cc(C(=O)Nc3ccc(F)c(F)c3)c(=O)oc12 | inactive
29 | CSc1ccc2nc(Nc3nnc(-c4cccs4)o3)sc2c1 | inactive
30 | CCOc1ccccc1C(=O)Nc1cccc2ccc(C)nc12 | inactive
31 | Cc1ccc(NC(=O)c2ncn(-c3ccccc3)n2)c(Cl)c1 | inactive
